# Laboratory results taken from PubChem BioAssay (NCATS).
# Unmarked numbers belong to inactive results. Results filed as inconclusive are left out. A call without a number means that no potency is given here. The source made the active and inactive calls. Unless noted, calls come from the whole dose curve; as a rule, active = well fitted curve in the direction sought with a large enough effect; inconclusive = small, poorly fitted or top-dose-only effect, or another doubt; inactive = no such curve, though single readings can be large; an effect the other way counts as inactive or inconclusive.
# What was measured:
# [1] = biological target: Nuclear receptor ROR-gamma (Homo sapiens) (UniProt P51449); assay: qHTS assay for small molecule antagonists of the retinoid-related orphan receptor gamma (ROR-gamma) signaling pathway (AID 651802); note: nearly all actives have a fitted effect of over 60% in size; note: potency is the fitted concentration of half-maximal effect
# Nuclear receptor ROR-gamma (Homo sapiens), sequence (P51449 whole entry, looked up): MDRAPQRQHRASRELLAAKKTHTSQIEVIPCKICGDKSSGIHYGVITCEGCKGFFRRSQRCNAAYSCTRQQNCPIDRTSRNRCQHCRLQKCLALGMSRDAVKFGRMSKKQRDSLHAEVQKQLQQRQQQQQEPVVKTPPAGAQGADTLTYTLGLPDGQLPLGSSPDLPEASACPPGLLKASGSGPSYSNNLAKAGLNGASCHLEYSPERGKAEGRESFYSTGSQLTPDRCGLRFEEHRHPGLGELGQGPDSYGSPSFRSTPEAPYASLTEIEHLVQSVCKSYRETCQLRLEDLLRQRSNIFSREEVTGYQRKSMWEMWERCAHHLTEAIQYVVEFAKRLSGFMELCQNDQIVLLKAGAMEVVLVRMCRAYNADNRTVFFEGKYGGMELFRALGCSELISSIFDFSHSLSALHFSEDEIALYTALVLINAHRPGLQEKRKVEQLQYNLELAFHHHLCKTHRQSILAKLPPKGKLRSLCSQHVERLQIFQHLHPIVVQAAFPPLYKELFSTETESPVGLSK
# Method in brief: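 CHO, TET-inducible ROR + RORE-LUC reporter, 1536-well qHTS. Compound pinned, doxycycline added, 16hr 37C/5% CO2. ONE-Glo, 30 min RT, luminescence; signal drop scored as antagonism.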
# [2] = qHTS assay for small molecule agonists of the antioxidant response element (ARE) signaling pathway measured by Nrf2-dependant transcriptional activity (AID 720636; active = well fitted curve in the direction sought with a large enough effect in the repeat runs; an effect the other way counts as inactive or inconclusive; note: potency is the fitted concentration of half-maximal effect)
# Method in brief: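 Attachment 6 hr at 37 C, then compound versus DMSO vehicle for 16 hr in ARE-luc HepG2 cells (1% dialyzed FBS); luminescence recorded 30 min after ONE-Glo addition at room temperature.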
# [3] = qHTS assay for small molecule antagonists of the retinoid-related orphan receptor gamma (ROR-gamma) signaling pathway - cell viability counter screen (AID 720652; active = well fitted curve in the direction sought with a large enough effect in the repeat runs; an effect the other way counts as inactive or inconclusive;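 note: compound exposure lasted 16 hr before ATP read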; note: potency is the fitted concentration of half-maximal effect)
# Method in brief: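 Luminescence from CellTiter-Glo after 30 min at room temperature reported cellular ATP as the cytotoxicity measure. Cells were the CHO reporter line with doxycycline-induced ROR-gamma expression, exposed to compound for 16 hr at 37 C.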
# [4] = qHTS assay for small molecule agonists of the antioxidant response element (ARE) signaling pathway measured by Nrf2-dependant transcriptional activity - cell viability counter screen (AID 720653; active = well fitted curve in the direction sought with a large enough effect in the repeat runs; an effect the other way counts as inactive or inconclusive); details: ARE-bla HepG2 viability, CellTiter-Glo ATP luminescence, 16 h; hits give low values
# Method in brief: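 Cytotoxicity counter screen: intracellular ATP quantified by CellTiter-Glo luminescence in the same ARE-bla HepG2 plates, after 16 h compound exposure and a 2 h beta-lactamase substrate step.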
# [5] = biological target: Tyrosine-protein kinase Yes (Homo sapiens) (UniProt P07947); assay: qHTS for small molecule inhibitors of Yes1 kinase: Primary Screen (AID 686947); note: nearly all actives have a fitted effect of over 60% in size
# Tyrosine-protein kinase Yes (Homo sapiens), sequence (P07947 whole entry, looked up): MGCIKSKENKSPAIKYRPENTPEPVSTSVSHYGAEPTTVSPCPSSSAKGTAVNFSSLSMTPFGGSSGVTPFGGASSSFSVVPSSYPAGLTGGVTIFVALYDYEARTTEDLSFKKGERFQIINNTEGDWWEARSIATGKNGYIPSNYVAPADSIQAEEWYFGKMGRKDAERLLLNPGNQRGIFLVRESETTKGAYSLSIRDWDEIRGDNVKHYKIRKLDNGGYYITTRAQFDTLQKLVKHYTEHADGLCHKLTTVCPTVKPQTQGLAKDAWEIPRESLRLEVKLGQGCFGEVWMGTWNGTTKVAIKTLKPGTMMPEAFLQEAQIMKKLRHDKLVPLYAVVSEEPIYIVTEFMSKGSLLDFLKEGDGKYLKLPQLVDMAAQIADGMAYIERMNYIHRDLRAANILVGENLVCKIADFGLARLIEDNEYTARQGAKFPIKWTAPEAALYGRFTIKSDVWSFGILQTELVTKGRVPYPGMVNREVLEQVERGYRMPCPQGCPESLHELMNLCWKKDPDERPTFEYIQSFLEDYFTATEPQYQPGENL
# Method in brief: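 Yes1 (4 nM) preincubated 20 min with compound, then 60 min room-temperature reaction with 0.1 mM ATP and 0.3 mg/mL poly(E4Y) in pH 7.5 Tris, 10 mM MgCl2. ADP measured by ADP-Glo luminescence, normalised to enzyme/no-enzyme controls.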
# [6] = qHTS for small molecule inhibitors of Yes1 kinase: Counter Assay (AID 686950);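 note: no kinase present so only ADP-Glo detection of a fixed ADP amount is tested; luminescence from ADP-Glo reporting ADP in a fixed ATP and ADP mixture; series mostly up to about 77 µM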
# Method in brief: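 Luminescence read-out from ADP-Glo quantifies a fixed ADP amount (0.02 mM ADP with 0.08 mM ATP) after 60 min at room temperature; signal is normalized between DMSO wells with ATP/ADP and with 0.1 mM ATP alone.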
# [7] = qHTS for compounds that reverse cellular toxicity of Amyloid beta (A-beta) peptide in yeast: LOPAC Validation Assay (AID 720559)
# Method in brief: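 Activity is expressed relative to DMSO and an equimolar ferric chloride/clioquinol mix. Compounds were pinned into medium with A-beta-expressing yeast, grown 48 hr at 30 C, then read by absorbance at 600 nm.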
# [8] = qHTS for Activators of Parkin Expression: LOPAC Validation Assay (NLuc Reporter) (AID 720572)
# Method in brief: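 Parkin promoter-driven FLuc/NLuc neuronal reporter cells; 24 h plating, 7-pt dose response, 24 h at 37 C/5% CO2; FLuc then NanoLuc reagent, 10 min each, luminescence; DMSO/positive control normalized.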
# [9] = qHTS for Activators of Parkin Expression: LOPAC Validation Assay (FLuc Reporter) (AID 720573)
# Method in brief: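 A neuronal cell line harbouring FLuc and NLuc reporters behind the Parkin promoter was exposed to compounds for 24 h. Firefly luciferase signal, measured after 10 min with detection reagent, was scaled to DMSO and positive-control wells.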
# [10] = biological target: Arylsulfatase A (Homo sapiens) (UniProt P15289); assay: qHTS screen for enhancers of Arylsulfatase A (ASA1): LOPAC Validation Assay (AID 720538); details: outcome: dose series up to 57.5 µM
# Arylsulfatase A (Homo sapiens), sequence (P15289 whole entry, looked up): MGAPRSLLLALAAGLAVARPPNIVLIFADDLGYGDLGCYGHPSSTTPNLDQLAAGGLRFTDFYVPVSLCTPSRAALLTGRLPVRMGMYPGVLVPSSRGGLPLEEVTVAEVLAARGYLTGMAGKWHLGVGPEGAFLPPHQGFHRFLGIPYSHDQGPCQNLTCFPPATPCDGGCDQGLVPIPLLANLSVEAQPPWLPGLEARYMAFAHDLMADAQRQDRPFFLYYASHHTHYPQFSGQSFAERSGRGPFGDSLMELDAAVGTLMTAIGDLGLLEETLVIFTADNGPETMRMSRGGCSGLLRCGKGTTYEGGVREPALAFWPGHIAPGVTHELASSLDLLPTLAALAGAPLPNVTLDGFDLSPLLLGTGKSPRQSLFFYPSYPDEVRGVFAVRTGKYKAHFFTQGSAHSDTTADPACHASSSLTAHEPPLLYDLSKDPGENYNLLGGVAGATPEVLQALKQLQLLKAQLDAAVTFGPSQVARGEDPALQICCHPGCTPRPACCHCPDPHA
# Method in brief: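 First, ASA-I179S fibroblasts from an MLD patient adhered for 6 hrs. Next, compounds were added for 48h. Then pNCS substrate (0.5mM final) with lysis buffer reacted 14h at room temperature before NaOH stop and fluorescence measurement.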
smiles,measurement,setting,value
CC(O)C(=O)O (configuration not stated),Potency,[1],inactive
same,Potency,[2],inactive
same,Potency,[3],inactive
same,max response,[4],-3.07%
Nc1ccc(C(=O)O)cc1,Potency,[1],inactive
same,Potency,[2],inactive
same,Potency,[3],inactive
same,max response,[4],2.28%
COc1cccc2c1C(=O)c1c(O)c3c(c(O)c1C2=O)C[C@@](O)(C(=O)CO)C[C@@H]3O[C@H]1C[C@H](N)[C@H](O)[C@H](C)O1,outcome,[5],inactive
same,outcome,[6],inactive
same,Potency,[2],inactive
same,Potency,[3],23.7 µM (active)
CN(C)/N=N/c1nc[nH]c1C(N)=O,Potency,[1],inactive
same,Potency,[2],inactive
same,Potency,[3],inactive
same,max response,[4],-9.97%
Oc1c(Cl)cc(Cl)cc1Sc1cc(Cl)cc(Cl)c1O,Potency,[1],4.73 µM (active)
same,Potency,[2],inactive
same,Potency,[3],inactive
C[C@]12CC[C@@H]3c4ccc(O)cc4CC[C@H]3[C@@H]1CC[C@@H]2O,Potency,[1],33.5 µM (active)
same,outcome,[7],inactive
same,outcome,[8],inactive
same,outcome,[9],inactive
same,Potency,[2],inactive
same,max response,[4],-2.14%
N[C@@H](Cc1cnc[nH]1)C(=O)O,outcome,[10],inactive
same,outcome,[7],inactive
same,outcome,[8],inactive
same,outcome,[9],inactive
Oc1c(I)cc(Cl)c2cccnc12,Potency,[1],23.7 µM (active)
same,Potency,[2],5.96 µM (active)
same,max response,[4],-8.01%
CC[C@H](C)C(=O)O[C@H]1CCC=C2C=C[C@H](C)[C@H](CC[C@@H]3C[C@@H](O)CC(=O)O3)[C@H]21,outcome,[10],inactive
same,outcome,[7],inactive
Nc1cc(Cl)c(NC2=NCCN2)c(Cl)c1,outcome,[10],inactive
same,outcome,[7],inactive
same,outcome,[8],inactive
same,outcome,[9],inactive
C=C(CC)C(=O)c1ccc(OCC(=O)O)c(Cl)c1Cl,Potency,[1],37.6 µM (active)
same,Potency,[3],inactive
same,max response,[4],6.68%
COc1cc2c(cc1O)CC[C@@H]1[C@@H]2CC[C@]2(C)[C@@H](O)CC[C@@H]12,outcome,[5],inactive
same,outcome,[6],inactive
same,outcome,[10],inactive
same,outcome,[7],inactive
same,outcome,[8],inactive
same,outcome,[9],inactive
